Laboratory results taken from PubChem BioAssay AID881 (National Center for Advancing Translational Sciences (NCATS), 2007).
Hit rate of the full screen: of about 110,000 compounds, about 610 (0.55%) were called active. Not shown: some 3% with an inconclusive outcome. The call rests on the fitted dose curve; in most records, active means well fitted inhibition curve with a large enough effect; inconclusive means small, poorly fitted or top-dose-only effect; inactive means no such curve, though single readings can be large or run the other way. The sample as a whole holds a higher share of actives than the screen did.

These compounds were tested against Polyunsaturated fatty acid lipoxygenase ALOX15B (Homo sapiens) (UniProt O15296) (assay: qHTS Assay for Inhibitors of 15-hLO-2 (15-human lipoxygenase 2)). Details: purified 15hLO-2, xylenol orange hydroperoxide absorbance; series mostly up to 57.1 µM; activity change, negative = inhibition: at the top concentration.
Excerpt: Assay Overview: NIH Molecular Libraries Screening Centers Network [MLSCN] NIH Chemical Genomics Center [NCGC] MLSCN Grant: MH081283-01A1 PI Name: Holman, T.R., University of California, Santa Cruz Human lipoxygenase 15hLO-2 is a member of the closely related lipoxygenase family of enzymes which catalyze the site-specific oxidation of arachidonic acid to various hormone precursor molecules and as such is a candidate for drug development in a variety of disease areas, such as cancer and inflammation. Inhibition of 15hLO-2 activity was screened by utilizing arachidonic acid as a substrate. The extent of hydroperoxide product formation was measured by a secondary chromogenic reaction in which xylenol orange (XO, Sigma-Aldrich, cat. number 39,818-7) reacts with the ferric ions produced from the reaction between the hydroperoxide and ferrous ions. The Fe(III)-XO complex is characterized with red-shifted absorbance at 560 nm. A purified preparation of human 15hLO-2 was supplied by Professor Ted Holman, University of California, Santa Cruz.
Assay Protocol: Buffer: 25 mM Hepes pH 7.5, 0.01% Triton X-100. Reagents/Controls: Buffer in columns 3 and 4 as negative control (no enzyme). Substrate solution: 45 uM arachidonic acid (Sigma-Aldrich, St. Louis, MO) final concentration dispensed throughout the plate. Enzyme: 50 nM 15hLO-2 final concentration in columns 1, 2, 5-48. Column 1 is neutral (100% activity). Column 2 contained pin-transferred titration of NDGA (nordihidroguaiaretic acid, Sigma-Aldrich, N 5023, top concentration 10 mM in DMSO, then 1:2 dilution in duplicate). (Dilution factor: 23 nL into 4 uL.) Chromogenic detection reagent (divalent iron/xylenol orange, Fe-XO): 200 uM xylenol orange plus 300 uM ferrous ammonium sulfate prepared freshly in 50 mM sulfuric acid. Assay Steps: Three uL of enzyme were dispensed to 1536-well Greiner black clear bottom plates. Compounds and controls (23 nL) were transferred via Kalypsys PinTool. The plates were incubated for 15 min at room temperature, and then 1 uL of substrate solution was added to start the reaction. After room temperature incubation for 90 minutes, 4 uL of Fe-XO solution was added to each well followed by a short spin (1000 rpm, 15 sec) and the plates were then incubated for 30 min. The absorbance at 405 and 573 nm were measured using ViewLux (Perkin-Elmer) High-throughput CCD imager and absorbance protocol settings. The 573-to-405 absorbance ratio was used to compute reaction progress.
Further: nearly all actives have a fitted effect of over 60% in size.
On the % scale 0 is the no-effect control and ±100 the full control effect; potency means the concentration at half of the fitted maximal effect.

Sequence of Polyunsaturated fatty acid lipoxygenase ALOX15B (Homo sapiens) (O15296 whole entry, looked up): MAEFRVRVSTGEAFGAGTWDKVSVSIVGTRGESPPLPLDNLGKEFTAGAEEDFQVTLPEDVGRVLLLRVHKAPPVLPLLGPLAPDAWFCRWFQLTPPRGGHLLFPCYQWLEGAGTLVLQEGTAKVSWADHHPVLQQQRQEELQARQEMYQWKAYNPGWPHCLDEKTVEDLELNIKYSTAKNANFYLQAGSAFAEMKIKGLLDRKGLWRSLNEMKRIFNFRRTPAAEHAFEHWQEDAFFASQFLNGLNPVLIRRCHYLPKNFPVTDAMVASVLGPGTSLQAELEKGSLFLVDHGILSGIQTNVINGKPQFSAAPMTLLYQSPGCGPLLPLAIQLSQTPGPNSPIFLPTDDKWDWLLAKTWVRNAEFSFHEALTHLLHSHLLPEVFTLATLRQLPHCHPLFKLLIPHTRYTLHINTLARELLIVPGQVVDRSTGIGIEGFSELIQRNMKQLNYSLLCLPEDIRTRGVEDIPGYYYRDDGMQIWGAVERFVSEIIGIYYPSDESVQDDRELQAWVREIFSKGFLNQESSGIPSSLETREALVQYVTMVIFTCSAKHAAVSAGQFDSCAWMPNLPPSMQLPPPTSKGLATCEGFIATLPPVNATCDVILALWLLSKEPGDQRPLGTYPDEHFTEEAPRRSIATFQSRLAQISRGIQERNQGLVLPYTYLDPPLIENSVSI

Activity change, negative = inhibition, inactive:
NC(=O)c1nsc(C(=O)N(CC(=O)NCc2ccc(F)cc2)Cc2ccco2)c1N -1.25%
COc1ccc(C(=O)Nc2ccc(S(=O)(=O)NC(C)C)cc2)cc1 -1.16%
COc1cc(OC)c2c(c1)OC(=O)CC2c1cc(OC)c(OC)c(OC)c1 (stereo not given) -2.71% [at 0.0915 µM]
COc1cc(/C=N/O)cc(Br)c1OCc1cccc(Cl)c1 -5.31%
CCC(=O)Nc1ccc(C(=O)Nc2cccc(OC)c2)cc1 2.43%
CC1CCCCC1NC(=O)C1CCCN1S(=O)(=O)c1cccc2nsnc12 (stereo not given) 5.08%
CCOc1c2ccc(C(=O)NCc3ccc(OC(F)(F)F)cc3)cc2nn1C 10.7%
Cc1ccnc(N2CCC(C(=O)NC3CCCCCC3)CC2)n1 6.51%
O=C(c1cccc(F)c1)N1CCN(c2ccc([N+](=O)[O-])c(N3CCCCC3)c2)CC1 -15.7%
CC(=O)c1ccc2c(ccc3ccccc32)c1 -0.686%
COC(=O)CSc1nnc(-c2cccnc2)o1 3.28%
CCOn1c(SC(C)C)nc2ccccc2c1=O 0.625%
N#CC1=C(SCc2ccc(C#N)cc2)N=C(N)C(c2nc(-c3ccccc3)cs2)C12CCCCC2 (stereo not given) -1.4%
Cc1cc2oc(=O)cc(-c3ccccc3)c2c(C)c1/C=C/c1ccc(F)cc1 -8.43% [at 0.0915 µM]
C=CCN(N=Nc1cccc([N+](=O)[O-])c1)c1cccc([N+](=O)[O-])c1 -5.62%
CCOC(=O)C1=C(C(=O)OCC)C(C(=O)OCC)N(S(=O)(=O)C(F)(F)F)c2ccccc21 (stereo not given) 7.83% [at 0.0915 µM]
CCOC(=O)C1=C(C)Nc2sc(C(=O)c3ccc(Br)cc3)c(N)c2C1c1ccc(C(=O)OC)cc1 (stereo not given) -18.9%
CCOC(=O)C1C/C(=C\C(C)=O)c2cccc(C(F)(F)F)c2O1 (stereo not given) 4.83% [at 0.0915 µM]
COC(=O)CSc1snnc1-c1ccc(Cl)c(Cl)c1 2.53%
O=C1OCCN1C(=O)[C@H]1[C@H](c2ccccc2)C(c2ccc(F)cc2)=NN1c1ccccc1 -26.1% [at 0.0915 µM]
C#C[C@]1(O)CC[C@H]2[C@@H]3CCC4=CC(=O)CC[C@@H]4[C@H]3CC[C@@]21CC -11.5% [at 0.0915 µM]
CC1(C)O[C@@H]2C[C@@H]3[C@H]4C[C@@H](F)C5=CC(=O)C=C[C@]5(C)[C@@]4(F)[C@@H](O)C[C@]3(C)[C@]2(C(=O)CO)O1 -10.6% [at 0.0915 µM]
CCn1c(-c2ccoc2C)n[nH]c1=S 13%
C=CC1(C)CC(=O)C2(O)C(C)(O1)C(OC(C)=O)C(O)C1C(C)(C)CCC(O)C12C (stereo not given) 1.16% [at 0.0915 µM]
Cc1ccc(-c2cc(=O)c3ccc(Cl)cc3[nH]2)cc1 -2.63% [at 0.0915 µM]
CC(C)CCSc1ncnc2c1oc1nc3c(cc12)COC(C)(C)C3 13.4%
COC(=O)CNC(=O)c1ccccc1F 1.73%
COc1ccc(Nc2nc(-c3ccccc3)cs2)cc1 -0.853%
O=C(Nc1nnc(C2CC2)s1)c1ccccn1 28.8%
CC(C)CCNC(=O)CC1C(=O)N(Cc2ccccc2)C(C)c2nc3ccccc3n21 (stereo not given) 12.6%
COc1ccc(CN2CCCCC2C)cc1OC (stereo not given) -1.37%
COc1ccc(-c2c(C)cc3oc(=O)cc(-c4ccccc4)c3c2C)cc1OC -3.53% [at 0.0915 µM]
Cn1nc(-c2ccccc2)c(-c2nc(-c3ccc(Cl)cc3)no2)c1Cl -4.91%
Cc1cc2oc(=O)cc(-c3ccccc3)c2c(C)c1-c1ccc(OC(F)(F)F)cc1 -5.36% [at 0.0915 µM]
O=c1c2ccccc2nc2n1C(CSCc1ccccc1)CS2 (stereo not given) -0.0852%
CC(C)(CNC(=O)c1cc(=O)[nH]c2ccccc12)N1CCOCC1 4.69%
Cc1ccccc1NC(=S)Nc1cccc([N+](=O)[O-])c1 -5.17%
COc1ccc(C2CC(=O)Oc3ccc(C(C)(C)C)cc32)cc1 (stereo not given) -11.2% [at 0.0915 µM]
N#Cc1ccc(Oc2cc(C(F)(F)F)nc(-c3ccccn3)n2)cc1 5.16%
CCOC(=O)N1CCC(Nc2c(NCCCN3CCN(CC)CC3)c(=O)c2=O)CC1 2.51%
C=CCNC(=S)N/N=C/c1ccc(OCc2ccccc2)cc1 -12.6%
CS(=O)(=O)N(CC(=O)Nc1ccc(F)cc1F)c1cccc([N+](=O)[O-])c1 -23%
COc1ccc(-c2cc3nc(C)c(CCC(=O)NC(C)CCc4ccco4)c(C)n3n2)c(OC)c1 (stereo not given) 13.3%
CN(C)c1ccc(CNC2C3CC4CC(C3)CC2C4)cc1 (stereo not given) 67.5%
O=C(COc1ccc(Br)cc1F)NC1CCN(Cc2ccccc2)CC1 29.1%
Cc1ccc(/C=N/NC(=O)Cn2nc(C)c(Br)c2C)o1 -9.43%

Potency, active:
Oc1c(Cl)cc(Cl)c(Cl)c1Cc1c(O)c(Cl)cc(Cl)c1Cl 10 µM
O=c1cc(-c2ccc(O)c(O)c2)oc2cccc(O)c12 12.6 µM
O=c1[nH]c2ccccc2n2c(-c3ccccc3)nnc12 10 µM
Cc1ccc(NC(=S)Nc2ncccc2C)c(C)c1 7.94 µM
